Assay results from PubChem BioAssay.
The source made the active and inactive calls. Unless noted, the rule behind the calls is not given here.

Legend:
[1] = system: Wnt5a (protein binding on small-molecule microarray); test: Wnt5a binders on small-molecule microarray, primary screen, biophysical, 635/667 nm fluorescence (AID 1142); settings: 635 nm fluorescence, higher = more signal;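 note: fluorescence read at 667 nm with signal to noise per printed feature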
[2] = cell viability in Huh7 cells, primary screen, cytotoxicity control for HCV replication inhibitor project, CellTiter-Glo luminescence, basal, 48 h (AID 1143); settings: Huh7 HCV replicon, higher = more signal, called active from +8 up or from −8 down;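 note: Huh7 hepatoma cells carrying a hepatitis C replication reporter with no stimulus; test concentration not given here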
[3] = P. aeruginosa biofilm formation inhibitors, primary screen, PAO1 strain, BacTiter-Glo luminescence, LB-PBS (AID 1144); settings: 12 h, higher = more signal
[4] = CREB reporter modulators without forskolin, primary screen, cell-based, PC12, CRE-LacZ reporter, unstimulated (AID 1145); settings: no forskolin, luminescence, 4.5 h, higher = more signal, called active from +8 up or from −8 down
[5] = CREB reporter modulators under forskolin, primary screen, cell-based, PC12, CRE-LacZ reporter, forskolin-stimulated (AID 1146); settings: luminescence, 4.5 h, higher = more signal, called active from +8 up or from −8 down;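 note: PC12 cells with 6xCRE LacZ reporter stimulated by forskolin 10 µM; beta-galactosidase reporter signal reflecting CREB driven transcription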
[6] = molecular target: Streptavidin (Streptomyces avidinii) (UniProt P22629); test: streptavidin binders on small-molecule microarray, primary screen, artefact control for SMM compound annotation, biophysical, 635/667 nm fluorescence (AID 1147); settings: streptavidin binding, higher = more signal;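 note: signal reflects streptavidin binding to arrayed compounds as a control protein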
Chain of Streptavidin (Streptomyces avidinii) (P22629 whole entry, looked up): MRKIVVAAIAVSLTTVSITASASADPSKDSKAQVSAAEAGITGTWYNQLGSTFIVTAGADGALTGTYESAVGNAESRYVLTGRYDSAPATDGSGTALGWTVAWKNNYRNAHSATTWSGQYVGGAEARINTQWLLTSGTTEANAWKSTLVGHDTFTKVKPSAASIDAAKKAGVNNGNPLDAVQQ

[7] = small-molecule binders of probe aInhba, primary screen, biochemical, small-molecule microarray, 635/667 nm fluorescence (AID 1148); settings: higher = more signal;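 note: score merges 667nm spot fluorescence with signal-to-noise for antibody binding to printed compounds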
Torsin-1A (Homo sapiens) [8] = molecular target: Torsin-1A (Homo sapiens) (UniProt O14656); test: torsin A binders from cell lysate, primary screen, small-molecule microarray, wild-type, 635/667 nm (AID 1149); settings: COS7 hTOR1A-WT lysate, 635 nm fluorescence, higher = more signal
Chain of Torsin-1A (Homo sapiens) (O14656 whole entry, looked up): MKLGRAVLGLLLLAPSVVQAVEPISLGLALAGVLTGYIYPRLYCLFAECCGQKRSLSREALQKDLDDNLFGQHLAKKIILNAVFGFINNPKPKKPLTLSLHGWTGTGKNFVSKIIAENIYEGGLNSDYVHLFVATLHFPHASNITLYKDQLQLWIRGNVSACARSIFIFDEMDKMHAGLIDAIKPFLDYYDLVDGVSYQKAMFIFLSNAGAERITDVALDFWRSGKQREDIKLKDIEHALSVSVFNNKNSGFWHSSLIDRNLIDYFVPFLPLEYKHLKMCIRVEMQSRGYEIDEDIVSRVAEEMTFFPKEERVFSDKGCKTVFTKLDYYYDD

Torsin-1A (Homo sapiens) [9] = molecular target: Torsin-1A (Homo sapiens) (UniProt O14656); test: small-molecule binders of mutant TOR1A in lysate, primary screen, cell lysate, small-molecule microarray, COS7 lysate, 635/667 nm fluorescence (AID 1150); settings: COS7 hTOR1A mutant lysate, 635 nm fluorescence, higher = more signal;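 note: score pools 667 nm emission and signal to noise measuring lysate protein binding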
[10] = system: Sonic hedgehog protein (Shh); test: small-molecule binders of Shh protein, primary screen, biochemical, small-molecule microarray, 635/667 nm fluorescence (AID 1151); settings: small-molecule microarray binding, 635 nm fluorescence; higher = more signal;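 note: Shh protein binding to compounds spotted on small-molecule microarray slides; score combines spot fluorescence intensity with signal-to-noise across triplicate slides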
[11] = E. coli DRC41 culture turbidity changes, primary screen, E. coli filamentation inducer project, strain DRC41, OD650, 48 h (AID 1152);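 note: E. coli MC1000 strain DRC41 lacking acrAB efflux pump and sulA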; settings: E. coli DRC41 (acrAB sulA), higher = more signal, called active from +8 up or from −8 down
[12] = small-molecule binders of probe aLefty1, primary screen, biochemical, small-molecule microarray, 635/667 nm fluorescence (AID 1153); settings: higher = more signal;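 note: score merges spot fluorescence with signal-to-noise ratio from the scanned slide images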
[13] = PSAC antagonists in infected red cells, primary screen, cell-based, P. falciparum Indochina, OD700, 1 h (AID 1154); settings: P. falciparum Indochina infected RBC osmotic lysis, higher = more signal, called active from +8 up or from −8 down
[14] = PSAC antagonists in infected red cells, primary screen, cell-based, P. falciparum Indochina, OD700, 2 h (AID 1155);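 note: lysis reports solute entry through the parasite surface anion channel PSAC; channel blockers reduce lysis of infected cells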; settings: P. falciparum Indochina infected erythrocytes, osmotic lysis OD700; higher = more signal, called active from +8 up or from −8 down
[15] = osmotic lysis modulators in infected erythrocytes, primary screen, PSAC antagonist project, cell-based, P. falciparum Indochina, OD700, 3 h (AID 1156); settings: higher = more signal, called active from +8 up or from −8 down
[16] = PSAC antagonists in infected red cells, primary screen, cell-based, P. falciparum Indochina, OD700, 18 h (AID 1157); settings: P. falciparum Indochina infected erythrocytes, osmotic lysis OD700, 18 h; higher = more signal, called active from +8 up or from −8 down
[17] = modulators of S6 phosphorylation in cells, primary screen, cell-based, A549, cytoblot, luminescence, serum-stimulated (AID 1158); settings: A549 phospho-S6 cytoblot, 5 h, higher = more signal;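 note: serum-stimulated A549 lung adenocarcinoma cells; signal is phosphorylated S6 detected by cytoblot immunostaining with HRP secondary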
[18] = molecular target: NADPH oxidase 2 (Homo sapiens) (UniProt P04839); test: NOX2-dependent H2O2 signal modulators, primary screen, NOX inhibitor project, cell-based, HEK293-NOX2, PMA-stimulated, Amplex Red fluorescence (AID 1159); settings: 45 min, higher = more signal, called active from +8 up or from −8 down; note: test concentration not given here
Chain of NADPH oxidase 2 (Homo sapiens) (P04839 whole entry, looked up): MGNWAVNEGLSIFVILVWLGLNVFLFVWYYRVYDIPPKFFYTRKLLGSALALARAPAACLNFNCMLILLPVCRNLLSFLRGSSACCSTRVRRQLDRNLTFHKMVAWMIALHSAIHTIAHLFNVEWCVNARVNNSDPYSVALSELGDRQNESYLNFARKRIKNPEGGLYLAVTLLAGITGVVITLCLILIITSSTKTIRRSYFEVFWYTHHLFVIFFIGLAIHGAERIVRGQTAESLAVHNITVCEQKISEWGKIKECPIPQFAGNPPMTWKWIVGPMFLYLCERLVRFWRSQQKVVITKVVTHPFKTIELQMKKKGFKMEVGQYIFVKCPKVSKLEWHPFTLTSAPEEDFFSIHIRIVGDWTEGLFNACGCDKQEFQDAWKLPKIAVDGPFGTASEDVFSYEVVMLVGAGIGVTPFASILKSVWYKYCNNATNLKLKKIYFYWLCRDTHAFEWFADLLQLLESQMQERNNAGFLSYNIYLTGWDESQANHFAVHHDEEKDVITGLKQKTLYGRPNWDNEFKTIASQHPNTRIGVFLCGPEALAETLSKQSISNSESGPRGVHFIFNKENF

[19] = molecular target: NADPH oxidase 4 (Homo sapiens) (UniProt Q9NPH5); test: NOX4-dependent H2O2 signal modulators, primary screen, NOX inhibitor project, cell-based, HEK293-NOX4, tetracycline-induced, Amplex Red fluorescence (AID 1160); settings: 45 min, higher = more signal, called active from +8 up or from −8 down
Chain of NADPH oxidase 4 (Homo sapiens) (Q9NPH5 whole entry, looked up): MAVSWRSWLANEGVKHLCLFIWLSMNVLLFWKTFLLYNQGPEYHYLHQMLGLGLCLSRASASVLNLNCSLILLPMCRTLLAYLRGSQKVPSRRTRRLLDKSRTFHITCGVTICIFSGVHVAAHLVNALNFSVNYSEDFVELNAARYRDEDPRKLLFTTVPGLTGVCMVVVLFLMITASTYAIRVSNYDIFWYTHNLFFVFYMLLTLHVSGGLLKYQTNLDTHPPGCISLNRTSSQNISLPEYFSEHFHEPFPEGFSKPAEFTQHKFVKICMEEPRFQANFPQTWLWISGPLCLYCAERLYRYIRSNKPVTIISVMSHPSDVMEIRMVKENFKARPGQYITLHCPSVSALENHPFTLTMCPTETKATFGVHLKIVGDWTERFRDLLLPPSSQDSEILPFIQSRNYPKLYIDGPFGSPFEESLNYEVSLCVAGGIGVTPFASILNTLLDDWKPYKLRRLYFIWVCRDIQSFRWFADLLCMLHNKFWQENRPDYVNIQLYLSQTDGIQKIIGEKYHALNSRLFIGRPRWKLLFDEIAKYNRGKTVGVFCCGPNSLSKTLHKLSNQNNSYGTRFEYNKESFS

[20] = molecular target: NADPH oxidase 5 (Homo sapiens) (UniProt Q96PH1); test: NOX5-dependent H2O2 signal modulators, primary screen, NOX inhibitor project, cell-based, HEK293-NOX5, Amplex Red fluorescence (AID 1161); settings: HEK293-NOX5, ionomycin, 45 min, higher = more signal
Chain of NADPH oxidase 5 (Homo sapiens) (Q96PH1 whole entry, looked up): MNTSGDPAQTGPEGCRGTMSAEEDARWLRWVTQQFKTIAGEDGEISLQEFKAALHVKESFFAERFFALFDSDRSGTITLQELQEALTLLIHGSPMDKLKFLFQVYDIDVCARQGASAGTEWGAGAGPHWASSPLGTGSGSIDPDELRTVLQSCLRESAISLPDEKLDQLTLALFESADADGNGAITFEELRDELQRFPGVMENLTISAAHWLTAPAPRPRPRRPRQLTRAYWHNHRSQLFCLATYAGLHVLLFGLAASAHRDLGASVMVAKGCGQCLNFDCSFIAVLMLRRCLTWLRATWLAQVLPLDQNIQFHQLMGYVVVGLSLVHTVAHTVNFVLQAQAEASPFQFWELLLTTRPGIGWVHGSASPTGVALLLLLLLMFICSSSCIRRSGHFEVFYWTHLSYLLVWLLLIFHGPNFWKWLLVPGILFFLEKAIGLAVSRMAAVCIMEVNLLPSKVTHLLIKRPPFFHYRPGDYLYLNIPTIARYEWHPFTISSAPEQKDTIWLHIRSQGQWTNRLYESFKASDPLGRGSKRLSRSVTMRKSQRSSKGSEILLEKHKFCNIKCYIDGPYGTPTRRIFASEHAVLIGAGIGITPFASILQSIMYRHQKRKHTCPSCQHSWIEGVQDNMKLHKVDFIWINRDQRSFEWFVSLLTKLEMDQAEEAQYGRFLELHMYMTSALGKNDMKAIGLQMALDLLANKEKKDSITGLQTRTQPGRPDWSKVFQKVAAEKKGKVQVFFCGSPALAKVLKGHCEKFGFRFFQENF

Row | Compound | composite z-score [1] | z-score [2] | z-score [3] | z-score [4] | z-score [5] | composite z-score [6] | composite z-score [7] | composite z-score (Torsin-1A (Homo sapiens) [8]) | composite z-score (Torsin-1A (Homo sapiens) [9]) | composite z-score [10] | z-score [11] | composite z-score [12] | z-score [13] | z-score [14] | z-score [15] | z-score [16] | z-score [17] | z-score [18] | z-score [19] | z-score [20]
1 | Oc1ccc2cc[n+](Cc3sc4ccccc4c3Cl)cc2c1 | -0.127 | -0.683 (inactive) | -0.521 (inactive) | -0.374 (inactive) | 0.232 (inactive) | 0.361 | -0.12 | -0.648 | 0.11 | 1.53 | -0.669 (inactive) | 0.248 | 1.52 (inactive) | 0.109 (inactive) | 1.52 (inactive) | 0.352 (inactive) | 0.0138 | -0.121 (inactive) | -1.23 (inactive) | -0.1
2 | C=CCOC(=O)[C@H]1[C@@H]2C(=O)O[C@@H](c3ccccc3)[C@@H](c3ccccc3)N2[C@@H](c2ccc(OCCOC(=O)[C@@H]3C[C@@H]4C(=O)N[C@@H](CCCCNC(C)=O)C(=O)N4[C@@H]3c3ccc(O)cc3)cc2)[C@]12C(=O)Nc1ccccc12 | 0.39 | -0.0424 (inactive) | -0.122 (inactive) | -0.126 (inactive) | -0.464 (inactive) | -0.0038 | 0.095 | 0.665 | 0.505 | 2.05 | -0.226 (inactive) | 0.379 | 3.21 (inactive) | 1.61 (inactive) | 4.15 (inactive) | 0.841 (inactive) | -0.0842 | 1.56 (inactive) | 0.962 (inactive) | 0.576
3 | CCOC(=O)[C@H]1C/C=C/C[C@H](C(=O)OCC)C(=O)O[C@H]2[C@@H](OC)O[C@H](CO)[C@@H](OC(=O)c3c(OC)cccc3OC)[C@@H]2OC1=O | 0.172 | -4.57 (inactive) | 0.0437 (inactive) | 0.0816 (inactive) | 1.33 (inactive) | 0.475 | -0.0501 | 0.292 | 0.209 | 1.44 | -0.664 (inactive) | 0.446 | 13.5 (active) | 2.34 (inactive) | -0.083 (inactive) | 1.2 (inactive) | 0.122 | -3.32 (inactive) | -0.754 (inactive) | -3.76
4 | COC(=O)[C@H](Cc1ccccc1)N1CC2=C[C@@H](C3CC3)n3c(=O)n(C)c(=O)n3[C@H]2[C@@H]1[C@@H](O)Cc1ccccc1 | 0.0601 | -1.18 (inactive) | 0.39 (inactive) | 2.03 (inactive) | -0.269 (inactive) | 0.462 | -0.0589 | 0.413 | -0.0857 | 1.4 | -1.32 (inactive) | 0.355 | 11.5 (active) | 2.35 (inactive) | 0.645 (inactive) | 1.58 (inactive) | 0.144 | -0.813 (inactive) | -0.218 (inactive) | -1.71
5 | O=C1N(Cc2ccccc2)c2ccccc2[C@@H]2OC(c3ccc(OCCCO)cc3)=N[C@]12CCS(=O)(=O)c1ccccc1 | 0.443 | -2.24 (inactive) | -0.19 (inactive) | 3.13 (inactive) | -0.406 (inactive) | 0.209 | -0.0719 | 0.216 | 0.726 | 0.695 | -0.355 (inactive) | 0.387 | 24.7 (active) | 13.3 (active) | 1.79 (inactive) | 1.57 (inactive) | 0.0582 | 0.22 (inactive) | 1.32 (inactive) | 1.96
6 | O=C(NCCN1CCOCC1)[C@@H]1c2ccccc2C(=O)N(C2CCCCC2)[C@H]1c1ccc(CO)cc1 | -0.178 | -0.742 (inactive) | 0.00698 (inactive) | 0.791 (inactive) | -0.168 (inactive) | 0.254 | -0.153 | -0.945 | -0.653 | -0.908 | -0.306 (inactive) | -0.007 | 3.9 (inactive) | 1.22 (inactive) | 1 (inactive) | 0.403 (inactive) | 0.227 | 0.822 (inactive) | 1.3 (inactive) | 0.579
7 | COc1ccc([Si](C)(C)[C@@H]2[C@@H](CCO)O[C@]3(C(=O)N(Cc4ccc(N(C=O)c5ccccc5)cc4)c4ccccc43)[C@H]2C)cc1 | 0.0862 | -6.2 (inactive) | 0.00917 (inactive) | 4.55 (inactive) | 1.03 (inactive) | 0.426 | 0.106 | 0.164 | 0.469 | 0.868 | -0.482 (inactive) | -0.06 | 4.33 (inactive) | 2.33 (inactive) | 0.287 (inactive) | 1.7 (inactive) | 0.257 | 1.07 (inactive) | 1.52 (inactive) | 2.89
8 | CC#CC(=O)Oc1ccccc1C=CC(=O)OCC | -0.0407 | -1.99 (inactive) | -1.69 (inactive) | -0.0696 (inactive) | 1.7 (inactive) | 0.066 | -0.206 | -0.402 | 0.222 | 0.0449 | -0.158 (inactive) | -0.0011 | 8.09 (active) | 1.47 (inactive) | 0.692 (inactive) | 0.903 (inactive) | -0.275 | -0.405 (inactive) | -0.806 (inactive) | 1.8
